The values that follow come from PubChem BioAssay (NCATS).

Assay [1] addresses Nuclear receptor subfamily 1 group I member 2 (Rattus norvegicus) (UniProt Q9R1A7). Nature of the assay: qHTS assay for small molecule activators of the rat pregnane X receptor (rPXR) signaling pathway (AID 651751). Further: 0% is about no effect. The settings on record: rPXR reporter cells, luciferase (One-Glo), 24 h.
Assay [2] in a line: qHTS assay for small molecule activators of the human pregnane X receptor (PXR) signaling pathway (AID 720659). Further: 0% is about no effect. The settings on record: DPX-2 HepG2 CYP3A4-luciferase, 24 h; series mostly up to 92.3 µM.
Assay [3] is described as follows: qHTS assay to identify inhibitors of the type 1 interferon - major histocompatibility complex class I in skeletal muscle: Counter screen cell viability and HiBit confirmation (AID 1347412; active means well fitted inhibition curve with a large enough effect; further: nearly all actives have a fitted effect of over 60% in size; further: potency means the concentration at half of the fitted maximal effect; on activity change, negative = inhibition: on the % scale 0 is the no-effect control and ±100 the full control effect). The settings on record: iHSKM muscle cells + IFN-b, HiBiT or CellTiter-Glo, 24 h. The text has this:
Assay Submitter (PI): Travis B. Kinder Ph.D. & James Inglese Ph.D. Assay Development and Screening Technology Laboratory (ADST) National Center for Advancing Translational Sciences (NCATS), Rockville, MD National Institute of Health (NIH), Bethesda, Maryland Idiopathic inflammatory myopathies, collectively referred to as myositis, are a group of rare autoimmune diseases characterized by skeletal muscle inflammation, weakness, and usually accompanied by systemic pathologies of the skin, lungs, or vasculature. Current immunosuppressive therapies and glucocorticoids are often not curative and are accompanied by harsh side effects, especially in children with juvenile myositis. We initiated a drug repurposing and development program to identify more targeted, less toxic therapeutics to treat myositis. Although its cause is not known, muscle from a subset of patients have an abundance of the inflammatory type 1 interferon (IFN) and a down-stream product major histocompatibility complex class I (MHC class I), which are both thought to contribute to damage and weakness. We conducted quantitative high throughput screening on 6,576 compounds (4,679 unique) through a series of cell-based assays to identify those that inhibit the IFN-stimulated expression of MHC class I in muscle precursor cells (myoblasts). The compound identification and evaluation strategy utilized a primary screen with reporter-tagged MHC class I in genome-engineered myoblasts, ATP content counter screen for viability, HLA-ABC immunofluorescence secondary screen, and HLA-B RT-qPCR tertiary screen. The primary screen utilized CRISPR/Cas9 genome-engineering of immortalized human myoblasts, C25cl48, where a pro-luminescent reporter HiBit was fused to the C-terminus of endogenous MHC class I allele HLA-B*08:01 (HLA-B HiBit myoblasts). HiBit is an 11 amino acid fragment of NanoLuc luminescent reporter (Promega Corporation), and when complexed to the larger LgBit fragment, the reconstituted enzyme produces light in the presence of furimazine substrate (Schwinn et al., 2018). Briefly, HLA-B HiBit myoblasts were plated into 1536-well plates, treated with 4.0 ng/ml human IFN-beta and 650 inhibitory compounds identified from primary screening in a 12-point, 1:3 titration with a high final concentration of 46 uM. Compounds were pinned into duplicate plates, with one for HiBit confirmation and one for ATP content viability assay. After 24 hrs of treatment, cells were assayed by either Nano-Glo HiBiT Lytic Detection System (Promega) or CellTiter Glo (Promega), and luminescence measured by a ViewLux 1430 Ultra HTS (Perkin Elmer). References: Schwinn MK, Machleidt T, Zimmerman K, Eggers CT, Dixon AS, Hurst R, Hall MP, Encell LP, Binkowski BF, Wood K V. 2018. CRISPR-Mediated Tagging of Endogenous Proteins with a Luminescent Peptide. ACS Chem Biol 13:467-474. doi:10.1021/acschembio.7b00549
PROTOCOL TABLE (as described by Inglese et al., 2007) SEQUENCE No. (e.g., 1, 2, 3, etc.); […] (e.g., Cells, Incubation, Reagent, etc.); VALUE; DESCRIPTION 1a; Cells; 5 uL; Use a Multidrop Combi (Thermo Scientific) to seed 300 cells/well into 16 Greiner 1536 well white/solid bottom, high base, TC plates in 5 ul/well of iHSKM growth medium (GM) without dexamethasone into columns 1+2. Add metal lids with gas-exchange holes 1b; Cells; 5 uL; Use a Multidrop Combi (Thermo Scientific) to seed 300 cells/well into 16 Greiner 1536 well white/solid bottom, high base, TC plates in 5 ul/well of iHSKM GM without dexamethasone + 4 ng/ml IFN-b into columns 3 - 48. Add metal lids with gas-exchange holes 2; Incubate; 1 hr; Incubate at 37 C, 5% CO2, 95% RH 3; Compounds; 23 nl; Use Pin Tool (Wako) to transfer DMSO control, 92 uM final digitonin cytotoxic control, ruxolitinib IFN-b inhibitor control [High Concentration = 80 uM final, 16-pt, 1:2 in duplicate], and library compounds in DMSO. […]

Molecules are shown by their SMILES. Values joined by “and” are separate entries in the source; they are usually repeats but may differ in a detail not shown here. Equal values may be shown once. A number with no mark means an inactive call. Inconclusive results are not listed. Active and inactive are the calls of the source. Unless noted, how the calls were made is not given here.

Chain of Nuclear receptor subfamily 1 group I member 2 (Rattus norvegicus) (Q9R1A7 whole entry, looked up): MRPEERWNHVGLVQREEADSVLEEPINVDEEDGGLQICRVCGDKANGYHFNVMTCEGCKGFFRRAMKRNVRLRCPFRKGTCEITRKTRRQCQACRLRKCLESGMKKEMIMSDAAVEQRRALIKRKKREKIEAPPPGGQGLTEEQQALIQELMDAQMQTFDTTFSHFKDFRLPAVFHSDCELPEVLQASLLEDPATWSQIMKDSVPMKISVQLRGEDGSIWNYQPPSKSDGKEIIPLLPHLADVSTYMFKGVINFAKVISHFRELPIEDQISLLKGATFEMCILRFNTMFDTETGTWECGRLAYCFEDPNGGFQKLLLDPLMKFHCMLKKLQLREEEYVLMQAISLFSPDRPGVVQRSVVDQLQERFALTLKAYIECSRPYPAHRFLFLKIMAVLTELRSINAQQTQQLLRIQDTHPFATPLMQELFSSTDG

For the compound `Cc1cccc(Nc2cc(Cl)nc(SCC(=O)O)n2)c1C`, the max response in assay [1] was -4.85%. In addition, the result in assay [2] was inactive.

As to `CC1(C)[C@@H]2CC[C@@]1(C)C(=O)C2`, in assay [1], the max response is 4.84%. The outcome in assay [2] was inactive.

Consider `Nc1ccc(S(=O)(=O)Nc2nccs2)cc1`, for which the max response in assay [1] was -1.7%. Moreover, in assay [2], the compound was called inactive.

Take `C[C@]12CC[C@@H]3c4ccc(O)cc4CC[C@H]3[C@@H]1CCC2=O`: in assay [1], the max response was 1.32%.

For `NCCNCCNCCN`, the max response in assay [1] is 9.63%. The call in assay [2] was inactive.

Turning to `CCOC(=O)c1ccc(O)cc1`, the max response in assay [1] is 1.86%. Besides, the result in assay [2] was inactive.

In the case of `CCCc1c(OCCCCc2nn[nH]n2)ccc(C(C)=O)c1O`, in assay [1], the max response was -2.11%.

Turning to `[Cl][In]([Cl])[Cl]`, in assay [1], the max response is -5.11%. Also, in assay [2], the compound was classed as inactive.

`Cc1cc(CC(=O)O)n(C)c1C(=O)c1ccc(Cl)cc1`: the max response in assay [1] is -6.77%. Further, in assay [2], the result was inactive.

Consider `CCN(CC)CCNC(=O)c1c(C)[nH]c(/C=C2\C(=O)Nc3ccc(F)cc32)c1C`, for which the Potency in assay [3] (HiBiT) was 3.94 µM (active); in assay [3] (Viability) it was 7.01 µM (active).

Regarding `CC[C@H]1CN2CCc3cc(OC)c(OC)cc3[C@@H]2C[C@@H]1C[C@H]1NCCc2cc(OC)c(OC)cc21`, the Potency in assay [3] (HiBiT) was 0.787 µM (active). The activity change, negative = inhibition in assay [3] (Viability, at 45.9 µM (top of the series)) is -15.7%.

Turning to `CN(C)CCOC(C)(c1ccccc1)c1ccccn1` (stereo not given), the max response in assay [1] was 2.43%. For the same compound, the compound was called inactive in assay [2].

Turning to `NC(=O)N/N=C/c1ccc([N+](=O)[O-])o1`, the max response in assay [1] was -8.95% and -7.82%. In addition, in assay [2], the outcome was inactive.

For `CC(O)CN(CCN(CC(C)O)CC(C)O)CC(C)O` (stereo not given), the max response in assay [1] was -2.51%. In assay [2], the call was inactive.

In the case of `CCCCC(CC)COC(=O)c1ccccc1O` (stereo not given), in assay [1], the max response was 2.15%. Besides, in assay [2], the compound was classed as inactive.

As to `CCCCCCCCCCCCOS(=O)(=O)O`, the max response in assay [1] was 1.76% [middle of 4 runs]. Also, the result in assay [2] was inactive.
